Experimental data reported in PubChem BioAssay (Tox21).
Results filed as inconclusive are left out. A call without a number means that no potency is given here. The source made the active and inactive calls. Calls follow the shape of the dose curve; as a rule, active = well fitted curve in the direction sought with a large enough effect in the repeat runs; inconclusive = weak or mixed curves; inactive = no such curve, though single readings can be large; an effect the other way counts as inactive or inconclusive.

What was measured:
[1] = Caspase-3/7 induction in CHO-K1 cells by small molecules, qHTS cell viability counter screen (AID 1346979); also: nearly all actives have a fitted effect of over 35% in size
Outline: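 To flag cytotoxic compounds, treated CHO-K1 wild-type cells were given CellTiter-Fluor at 16hr and read fluorescently after 1hr at 37C; the caspase-3/7 luminescence was measured in these same wells.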

[2] = Caspase-3/7 induction in CHO-K1 cells by small molecules, qHTS assay (AID 1346980); also: nearly all actives have a fitted effect of over 15% in size
Outline: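 Wild-type CHO-K1 cells exposed to compounds for 17hr at 37 C, 5% CO2. Caspase-3/7 activity then measured by Caspase-Glo 3/7 luminescence after 30min at room temperature.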

[3] = Caspase-3/7 induction in HepG2 cells by small molecules, qHTS cell viability counter screen (AID 1346981); also: series mostly up to about 92 µM; nearly all actives have a fitted effect of over 30% in size
Outline: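 Multiplexed with the caspase-3/7 assay: HepG2 cells, 16 hr compound treatment, CellTiter-Fluor viability detection by fluorescence.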

[4] = biological target: Nuclear receptor subfamily 1 group I member 2 (Homo sapiens) (UniProt O75469); assay: Human pregnane X receptor (PXR) small molecule agonists, qHTS assay (AID 1346982); also: nearly all actives have a fitted effect of over 35% in size; also: potency is read from the fitted curve at half-maximal effect
Outline: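 We seeded PXR-Luc HepG2 cells in assay medium containing 5% charcoal-stripped FBS, added compounds 5 hr later, incubated 24 hr, and read luminescence with ONE-Glo reagent.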

[5] = biological target: Cytochrome P450 2D6 (Homo sapiens) (UniProt P10635); assay: Cytochrome P450 Family 2 Subfamily D Member 6 (CYP2D6) small molecule antagonists: luciferase reporter qHTS assay (AID 1671196); also: nearly all actives have a fitted effect of over 50% in size; also: potency is read from the fitted curve at half-maximal effect
Outline: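 Luminescence (RLU), read 20 min after detection reagent, indicated CYP2D6 conversion of proluciferin to luciferin during a 1 h NADPH-dependent reaction at room temperature.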

[6] = biological target: Cytochrome P450 2C19 (Homo sapiens) (UniProt P33261); assay: Cytochrome P450 Family 2 Subfamily C Member 19 (CYP2C19) small molecule antagonists: luciferase reporter qHTS assay (AID 1671197); also: nearly all actives have a fitted effect of over 65% in size; also: potency is read from the fitted curve at half-maximal effect
Outline: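 Luminescent readout of CYP2C19 activity: luciferin product detected 20 min after adding detection reagent. Before that, compound and enzyme-substrate mix preincubated 10 min at room temperature; NADPH-regenerating system started a 1 h, 37C reaction. Ketoconazole as positive control.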

[7] = biological target: Cytochrome P450 2C9 (Homo sapiens) (UniProt P11712); assay: Cytochrome P450 Family 2 Subfamily C Member 9 (CYP2C9) small molecule antagonists: luciferase reporter qHTS assay (AID 1671198); also: nearly all actives have a fitted effect of over 50% in size; also: potency is read from the fitted curve at half-maximal effect
Outline: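 P450-Glo proluciferin substrate with CYP2C9 enzyme; 10 min RT preincubation, then NADPH regeneration 1 h at 37C; luciferin detection reagent 20 min RT, luminescence in relative luminescence units.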

Chain of Nuclear receptor subfamily 1 group I member 2 (Homo sapiens) (O75469 whole entry, looked up): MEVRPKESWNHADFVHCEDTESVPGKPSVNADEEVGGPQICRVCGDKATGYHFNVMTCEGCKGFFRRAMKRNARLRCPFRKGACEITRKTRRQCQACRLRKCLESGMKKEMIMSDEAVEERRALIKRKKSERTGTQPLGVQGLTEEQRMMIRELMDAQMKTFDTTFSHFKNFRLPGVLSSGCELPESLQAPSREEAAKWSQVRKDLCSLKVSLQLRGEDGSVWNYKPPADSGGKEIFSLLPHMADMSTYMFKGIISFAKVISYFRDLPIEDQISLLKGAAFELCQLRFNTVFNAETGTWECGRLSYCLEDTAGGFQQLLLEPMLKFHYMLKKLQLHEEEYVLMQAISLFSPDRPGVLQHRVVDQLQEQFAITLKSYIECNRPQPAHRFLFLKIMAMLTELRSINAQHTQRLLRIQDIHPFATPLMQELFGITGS
Chain of Cytochrome P450 2C9 (Homo sapiens) (P11712 whole entry, looked up): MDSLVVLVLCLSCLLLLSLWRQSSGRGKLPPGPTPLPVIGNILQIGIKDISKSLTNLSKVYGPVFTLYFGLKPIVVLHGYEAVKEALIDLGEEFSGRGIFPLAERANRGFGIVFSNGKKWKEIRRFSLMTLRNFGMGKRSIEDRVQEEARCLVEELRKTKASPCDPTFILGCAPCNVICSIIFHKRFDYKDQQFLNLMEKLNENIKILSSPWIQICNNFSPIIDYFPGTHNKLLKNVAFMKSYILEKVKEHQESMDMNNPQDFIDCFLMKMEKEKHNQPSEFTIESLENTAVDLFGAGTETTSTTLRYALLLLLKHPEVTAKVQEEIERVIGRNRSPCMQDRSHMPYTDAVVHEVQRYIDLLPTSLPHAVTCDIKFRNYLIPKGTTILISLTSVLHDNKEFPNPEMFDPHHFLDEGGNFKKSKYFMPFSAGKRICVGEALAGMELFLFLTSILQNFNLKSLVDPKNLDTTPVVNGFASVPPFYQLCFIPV
Chain of Cytochrome P450 2D6 (Homo sapiens) (P10635 whole entry, looked up): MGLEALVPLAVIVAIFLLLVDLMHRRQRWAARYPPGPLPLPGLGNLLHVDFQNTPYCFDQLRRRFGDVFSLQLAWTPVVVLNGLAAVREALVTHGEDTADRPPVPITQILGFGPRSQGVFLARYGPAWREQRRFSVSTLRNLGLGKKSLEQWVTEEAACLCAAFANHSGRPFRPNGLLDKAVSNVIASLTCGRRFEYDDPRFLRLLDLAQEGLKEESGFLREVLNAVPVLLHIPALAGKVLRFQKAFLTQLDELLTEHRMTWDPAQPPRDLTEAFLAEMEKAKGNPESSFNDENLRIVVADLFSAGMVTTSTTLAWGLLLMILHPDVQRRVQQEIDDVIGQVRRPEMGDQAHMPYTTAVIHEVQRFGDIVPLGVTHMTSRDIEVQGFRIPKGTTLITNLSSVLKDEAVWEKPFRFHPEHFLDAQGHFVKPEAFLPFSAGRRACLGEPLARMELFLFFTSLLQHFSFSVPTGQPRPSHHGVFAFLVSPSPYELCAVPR
Chain of Cytochrome P450 2C19 (Homo sapiens) (P33261 whole entry, looked up): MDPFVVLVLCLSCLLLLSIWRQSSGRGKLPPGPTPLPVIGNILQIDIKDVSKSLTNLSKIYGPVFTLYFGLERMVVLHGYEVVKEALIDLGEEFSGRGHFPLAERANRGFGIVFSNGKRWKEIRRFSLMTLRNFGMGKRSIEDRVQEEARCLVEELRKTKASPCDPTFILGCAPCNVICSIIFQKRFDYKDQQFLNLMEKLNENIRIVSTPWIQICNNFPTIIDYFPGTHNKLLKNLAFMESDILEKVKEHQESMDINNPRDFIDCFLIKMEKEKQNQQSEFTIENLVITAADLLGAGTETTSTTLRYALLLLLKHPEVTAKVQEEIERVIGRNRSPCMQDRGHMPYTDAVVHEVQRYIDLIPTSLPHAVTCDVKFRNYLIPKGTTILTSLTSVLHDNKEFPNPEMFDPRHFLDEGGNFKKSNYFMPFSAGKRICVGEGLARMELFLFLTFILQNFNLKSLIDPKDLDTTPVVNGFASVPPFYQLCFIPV

For `CC1=NS(=O)(=O)c2cc(Cl)ccc2N1`, the Potency [1] was “inactive”, the outcome [2] was “inactive” and the Potency [3] was “inactive”. The Potency [4] was “inactive”, the Potency [5] was “inactive” and the Potency [6] was “inactive”. The Potency [7] was “inactive”.

In the case of `CCN(C=O)CC`, the Potency [1] is reported as “inactive”, the outcome [2] is reported as “inactive” and the Potency [3] is reported as “inactive”. For the same molecule, the Potency [4] was “inactive”, the Potency [5] was 72.9 µM (active) and the Potency [6] was “inactive”. The Potency [7] was “inactive”.

In the case of `CC(CO)(CO)[N+](=O)[O-]`, the Potency [1] is reported as “inactive”, the outcome [2] is reported as “inactive” and the Potency [3] is reported as “inactive”. For the same molecule, the Potency [4] was “inactive”, the Potency [5] was “inactive” and the Potency [6] was “inactive”. The Potency [7] was “inactive”.

With `C=CCCC(=O)O` the Potency [1] was “inactive”, the outcome [2] was “inactive” and the Potency [3] was “inactive”. The Potency [4] was “inactive”, the Potency [5] was “inactive” and the Potency [6] was “inactive”. For the same molecule, the Potency [7] was “inactive”.

In the case of `C=CCOCC(O)CO` (stereo unspecified), the Potency [1] is reported as “inactive”, the outcome [2] is reported as “inactive” and the Potency [3] is reported as “inactive”. The Potency [4] was “inactive”, the Potency [5] was “inactive” and the Potency [6] was “inactive”. For the same molecule, the Potency [7] was “inactive”.

With `CCCCCCCCCCCCSC` the Potency [1] was “inactive”, the outcome [2] was “inactive” and the Potency [3] was “inactive”. For the same molecule, the Potency [4] was “inactive”, the Potency [5] was “inactive” and the Potency [6] was “inactive”. The Potency [7] was “inactive”.

With `CC(COc1ccccc1)NN` (stereo unspecified) the Potency [1] was “inactive”, the outcome [2] was “inactive” and the Potency [3] was “inactive”. For the same molecule, the Potency [4] was “inactive”, the Potency [5] was “inactive” and the Potency [6] was “inactive”. The Potency [7] was “inactive”.

In the case of `NC(=O)Cc1cccc2ccccc12`, the Potency [1] is reported as “inactive”, the outcome [2] is reported as “inactive” and the Potency [3] is reported as “inactive”. For the same molecule, the Potency [4] was “inactive”, the Potency [5] was “inactive” and the Potency [6] was “inactive”. The Potency [7] was “inactive”.

In the case of `CCCC(C)C(=O)OCC` (stereo unspecified), the Potency [1] is reported as “inactive”, the outcome [2] is reported as “inactive” and the Potency [3] is reported as “inactive”. For the same molecule, the Potency [4] was “inactive”, the Potency [5] was “inactive” and the Potency [6] was “inactive”. For the same molecule, the Potency [7] was “inactive”.

In the case of `O=C(CO)[C@@H](O)[C@H](O)[C@H](O)CO`, the Potency [1] is reported as “inactive”, the outcome [2] is reported as “inactive” and the Potency [3] is reported as “inactive”. For the same molecule, the Potency [4] was “inactive”, the Potency [5] was “inactive” and the Potency [6] was “inactive”. For the same molecule, the Potency [7] was “inactive”.

In the case of `CC(C)[C@H]1CC[C@@H](C)CC1=O`, the Potency [1] is reported as “inactive”, the outcome [2] is reported as “inactive” and the Potency [3] is reported as “inactive”. The Potency [4] was “inactive”, the Potency [5] was “inactive” and the Potency [6] was “inactive”. For the same molecule, the Potency [7] was “inactive”.

In the case of `CC1(C)[C@@H]2CC[C@@]1(C)[C@H](O)C2`, the Potency [1] is reported as “inactive”, the outcome [2] is reported as “inactive” and the Potency [3] is reported as “inactive”. The Potency [4] was “inactive”, the Potency [5] was “inactive” and the Potency [7] was “inactive”.

In the case of `Cc1ccc(C(=O)c2ccccc2)cc1`, the Potency [1] is reported as “inactive”, the outcome [2] is reported as “inactive” and the Potency [3] is reported as “inactive”. The Potency [4] was “inactive”, the Potency [6] was 10 µM (active) and the Potency [7] was 31.7 µM (active).

In the case of `OCCCCCO`, the Potency [1] is reported as “inactive”, the outcome [2] is reported as “inactive” and the Potency [3] is reported as “inactive”. The Potency [4] was “inactive”, the Potency [5] was “inactive” and the Potency [6] was “inactive”. The Potency [7] was “inactive”.

With `CCCC(=O)O[C@]1(C(=O)CC)CC[C@H]2[C@@H]3CCC4=CC(=O)CC[C@]4(C)[C@H]3[C@@H](O)C[C@@]21C` the Potency [1] was “inactive”, the outcome [2] was “inactive” and the Potency [3] was “inactive”. The Potency [4] was 3.76 µM (active) and the Potency [7] was 15.5 µM (active).
